The structures appear in SMILES notation.

Chain of Dickkopf-related protein 1 (Homo sapiens) (O94907 whole entry, looked up): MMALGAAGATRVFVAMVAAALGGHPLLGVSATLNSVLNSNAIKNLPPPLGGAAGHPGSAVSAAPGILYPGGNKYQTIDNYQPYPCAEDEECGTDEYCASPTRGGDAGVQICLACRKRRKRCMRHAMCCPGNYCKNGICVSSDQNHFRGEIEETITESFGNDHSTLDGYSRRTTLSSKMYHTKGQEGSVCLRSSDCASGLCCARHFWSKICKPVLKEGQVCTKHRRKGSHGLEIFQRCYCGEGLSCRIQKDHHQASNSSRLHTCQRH

This assay concerns the target Dickkopf-related protein 1 (Homo sapiens) (UniProt O94907). Kind of assay: small molecules binding DKK1 protein – biochemical, small-molecule microarray, 635 nm fluorescence scan, primary screen (AID 1106).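 Also: score merges emission near 667 nm with signal to noise over three replicate slides.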 The following applies: higher = more signal.
Take `CCOC(=O)C[C@H]1[C@H](OC(=O)c2cc3ccccc3oc2=O)[C@@H](NC(=O)c2ccc3ccccc3n2)c2cc(OCCCO)ccc2N1C(=O)c1ccc2ccccc2n1`: the composite z-score is 1.01.

For the compound `CN1C(=O)C2C=CC(C(O)C3CCCCC3)N(N(c3ccccc3)c3ccccc3)C2C1=O` (stereo unspecified), the composite z-score is -1.28.

In the case of `COc1ccccc1CN1C(=O)c2ccccc2[C@@H](C(=O)NCC(C)C)[C@@H]1c1ccc(CO)cc1`, the composite z-score was determined as 0.213.

On to `COC(=O)[C@@]1(Cc2ccccc2)[C@H]2c3cc(C(=O)N(C)C)n(Cc4ccc(O)c(OC)c4)c3C[C@H]2CN1C(=O)c1ccccc1`, for which the composite z-score is -0.65.

`CCOC(=O)C[C@H]1[C@H](OC(=O)c2ccccc2-c2ccccc2)[C@@H](NC(=O)c2ccccc2)c2cc(OCCCO)ccc2N1C(=O)Cc1ccc(OC)cc1` had a composite z-score of -0.0633.

The compound `CCC[C@@H]1C[C@@]1(CCC)[C@@H](NC(=O)c1ccco1)c1ccc(Cl)cc1` had a composite z-score of -0.366.

As for `CN(C)CCCN1C(=O)[C@@]2(Cc3ccccc31)c1ccccc1C(=O)N(Cc1ccccc1)[C@H]2c1ccc(CO)cc1`, the composite z-score worked out at 0.0366.

As to `O=C(NCc1ccccc1)[C@]1(Cc2ccccc2)N=C(c2ccc(OCCCO)cc2)O[C@@H]1c1ccccc1`, the composite z-score was -0.565.

Turning to `O=C1c2ccccc2[C@](Cc2ccccc2I)(C(=O)NC2CC2)[C@H](c2ccc(CO)cc2)N1Cc1ccccc1Cl`, the composite z-score stood at 0.0978.

In the case of `C=C(C(=O)CC[C@H](OC(=O)c1cccnc1)c1ccc(OCCO)cc1)C(C)C`, the composite z-score is -0.17.

Compound `COCCOC(=O)N1C(=O)[C@@]2(c3cc(C#CCCO)ccc31)[C@H](C(=O)N1CCc3cc(OC)c(OC)cc3C1)[C@H]1C(=O)O[C@H](c3ccccc3)[C@H](c3ccccc3)N1[C@@H]2c1ccc(OCCO)cc1` showed a composite z-score of 0.609.
